Measured values published in PubChem BioAssay (EPA / NIEHS).
The source made the active and inactive calls. Rule for the calls: active = hit-call score of the fitted dose curve at least 0.9, where 1 is the maximum; inactive = score below 0.9.

How the values were obtained:
[1] = biological target: Transcription factor E2F1 (Homo sapiens) (UniProt Q01094); experiment: ATG_E2F_CIS: Attagene CIS-FACTORIAL HepG2 Assay for human E2F Transcription Factor 1 (AID 2282935); details: HepG2 Attagene cis-reporter, E2F reporter RNA transcripts; actives raise or lower the signal
Procedure, shortened: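 Gain or loss of reporter transcript, fitted against DMSO, reflects E2F1-driven transcription. Transiently transfected HepG2 dosed 24 h before RNA isolation. Quantified by fluorescent RT-PCR products separated by capillary electrophoresis.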

[2] = ATG_E_Box_CIS: Attagene CIS-FACTORIAL HepG2 Assay for human Enhancer Box (E-box) (AID 2282936); details: HepG2 E-box cis-reporter transcription, actives raise or lower the signal
Procedure, shortened: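 E-box-driven reporter transcripts measured in transiently transfected HepG2 after 24 h exposure: RNA reverse-transcribed, PCR-amplified, fluorescently labelled, digested and resolved by capillary electrophoresis. Gain or loss relative to DMSO.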

[3] = ATG_M_61_CIS: Attagene CIS-FACTORIAL HepG2 Assay for M61 Transcription Factor (Internal Marker) (AID 2282937); details: HepG2 Attagene CIS-FACTORIAL M61 internal marker reporter; actives raise or lower the signal
Procedure, shortened: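 Human liver HepG2, transient MRTU transfection (cis promoter elements), 24 h compound. Total RNA → oligo(dT) RT → PCR → FAM label → HpaI → CE. Internal background marker; bidirectional fitting, DMSO = baseline.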

[4] = ATG_EGR_CIS: Attagene CIS-FACTORIAL HepG2 Assay for human Early Growth Response 1 (EGR1) (AID 2282938); details: HepG2 Attagene CIS-FACTORIAL EGR reporter mRNA; actives raise or lower the signal
Procedure, shortened: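 Transient transfection of human HepG2 with multiple cis-regulated reporter units, chemical exposure 24 h, total RNA isolated. Reverse transcription, PCR, fluorescent labelling and capillary electrophoresis quantify reporter transcripts; activity fitted bidirectionally against DMSO.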

[5] = ATG_M_19_CIS: Attagene CIS-FACTORIAL HepG2 Assay for M19 Transcription Factor (Internal Marker) (AID 2282939); details: HepG2 Attagene CIS-FACTORIAL M19 internal marker reporter; actives raise or lower the signal
Procedure, shortened: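 Following a 24 h exposure, RNA from transfected HepG2 cells was reverse-transcribed, PCR-amplified with reporter-specific primers, end-labelled with 6-FAM and HpaI-digested before capillary separation. Values represent gain or loss versus DMSO.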

[6] = ATG_ERE_CIS: Attagene CIS-FACTORIAL HepG2 Assay for Estrogen Response Element (ERE) (AID 2282940); details: HepG2 ERE cis-reporter, Attagene RNA transcript; actives raise or lower the signal
Procedure, shortened: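 HepG2, transient cis-reporter units, 24 h exposure. RNA isolated, oligo(dT) RT, reporter-specific PCR, FAM extension, HpaI cut, CE detection. Gain/loss-of-signal vs DMSO.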

[7] = ATG_Ets_CIS: Attagene CIS-FACTORIAL HepG2 Assay for human Erythroblast Transformation Specific (ETS) (AID 2282941); details: HepG2 ETS cis-reporter transcription, actives raise or lower the signal
Procedure, shortened: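 Bidirectional fit versus DMSO of reporter mRNA signal, detected by RT-PCR and capillary electrophoresis in HepG2 cells transiently transfected with cis-element reporters and dosed 24 h.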

[8] = ATG_FoxO_CIS: Attagene CIS-FACTORIAL HepG2 Assay for human Forkhead box O (FoxO) (AID 2282943); details: HepG2 Attagene cis-reporter, FoxO element, mRNA; actives raise or lower the signal
Procedure, shortened: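 Human hepatoma HepG2 cells carry transiently introduced reporter transcription units controlled by cis promoter elements. Chemical treatment lasted 24 h, and mRNA signal was compared with DMSO.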

[9] = ATG_GATA_CIS: Attagene CIS-FACTORIAL HepG2 Assay for human GATA Binding Protein (AID 2282944); details: HepG2 GATA cis-element reporter, Attagene multiplex mRNA; actives raise or lower the signal
Procedure, shortened: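 DMSO serves as negative control and baseline for bidirectional fitting of reporter mRNA changes. HepG2 cells bearing transiently transfected cis-promoter reporters were exposed 24 h; transcripts detected via RT-PCR and capillary electrophoresis.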

[10] = ATG_GLI_CIS: Attagene CIS-FACTORIAL HepG2 Assay for human Zinc Finger Protein GLI1 (AID 2282945); details: HepG2, Attagene cis-factorial reporter mRNA, GLI element; actives raise or lower the signal
Procedure, shortened: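 Bidirectional curve fits relative to DMSO, using reporter mRNA levels from RT-PCR plus capillary electrophoresis. Cells were HepG2 transiently carrying cis-regulated reporter constructs, harvested 24 h after dosing.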

[11] = biological target: Bile acid receptor (Homo sapiens) (UniProt Q96RI1); experiment: ATG_IR1_CIS: Attagene CIS-FACTORIAL HepG2 Assay for human Nuclear Receptor Subfamily 1 Group H Member 4 (NR1H4), IR1 submotif (AID 2282946); details: IR1 reporter transcription, actives raise or lower the signal
Procedure, shortened: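 HepG2 cells transiently transfected with multiplexed cis-element reporter units read endogenous transcription factor activity. After 24 h compound exposure, reporter mRNA was quantified by RT-PCR, fluorescent labelling, HpaI digestion and capillary electrophoresis; bidirectional fitting versus DMSO baseline.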

[12] = ATG_GRE_CIS: Attagene CIS-FACTORIAL HepG2 Assay for human Glucocorticoid Response Elements (GRE) (AID 2282947); details: HepG2 GRE cis-reporter, Attagene multiplex mRNA; actives raise or lower the signal
Procedure, shortened: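 Reporter transcripts read by RT-PCR with capillary electrophoresis fluorescence after a 24 h chemical exposure of HepG2 cells transiently transfected with multiple cis-element reporter units. Gain or loss fitted against DMSO.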

[13] = ATG_ISRE_CIS: Attagene CIS-FACTORIAL HepG2 Assay for human Interferon Regulatory Factor 1 (IRF1) binding to an Interferon-Stimulated Response Element (ISRE) (AID 2282948); details: HepG2 ISRE cis-reporter (Attagene), mRNA transcription readout; actives raise or lower the signal
Procedure, shortened: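 Uses HepG2 liver cells transfected with cis-regulated reporters and measures mRNA 24 h post-dosing through RT-PCR, primer-extension labelling and capillary electrophoresis, with DMSO as negative control.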

[14] = ATG_M_32_CIS: Attagene CIS-FACTORIAL HepG2 Assay for M32 Transcription Factor (Internal Marker) (AID 2282949); details: HepG2 Attagene cis-factorial M32 reporter, mRNA; actives raise or lower the signal;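 note: background control marker of the multiplexed CIS panel rather than a real target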
Procedure, shortened: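 HepG2 human liver cells transiently transfected with cis-promoter-driven multiple reporter transcription units, dosed 24 h. Reporter mRNA quantified by RT-PCR, FAM-labelled primer extension, HpaI digest and capillary electrophoresis; bidirectional fit versus DMSO baseline.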

[15] = ATG_M_06_CIS: Attagene CIS-FACTORIAL HepG2 Assay for M06 Transcription Factor (Internal Marker) (AID 2282950); details: HepG2 Attagene CIS-FACTORIAL M06 internal marker reporter; actives raise or lower the signal
Procedure, shortened: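 Fluorescence-labelled RT-PCR products from cis-promoter reporter units, cut with HpaI and resolved by capillary electrophoresis, give the signal. Cells are human HepG2, dosed for 24 h. Serves as background control, fitted relative to DMSO.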

[16] = biological target: Hypoxia-inducible factor 1-alpha (Homo sapiens) (UniProt Q16665); experiment: ATG_HIF1a_CIS: Attagene CIS-FACTORIAL HepG2 Assay for human Hypoxia Inducible Factor 1 (HIF1A) (AID 2282951); details: HepG2 Attagene cis-factorial HIF1a reporter transcription; actives raise or lower the signal
Procedure, shortened: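 Transient MRTU transfection of human HepG2 liver cells, 24 h compound treatment, then total RNA isolation, oligo(dT) reverse transcription, PCR amplification, fluorescent labelling and capillary electrophoresis of reporter fragments. Gain or loss relative to DMSO.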

[17] = biological target: Hepatocyte nuclear factor 6 (Homo sapiens) (UniProt Q9UBC0); experiment: ATG_HNF6_CIS: Attagene CIS-FACTORIAL HepG2 Assay for human Hepatocyte Nuclear Factor 6 (HNF6) (AID 2282952); details: HepG2 Attagene cis-factorial HNF6 reporter transcription; actives raise or lower the signal
Procedure, shortened: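 Activity values derive from bidirectional fitting against DMSO of reporter mRNA levels, measured by capillary electrophoresis of labelled RT-PCR products from HepG2 cells exposed 24 h.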

[18] = biological target: Heat shock factor protein 1 (Homo sapiens) (UniProt Q00613); experiment: ATG_HSE_CIS: Attagene CIS-FACTORIAL HepG2 Assay for human Heat Shock Transcription Factor 1 (HSE) (AID 2282953); details: HepG2 HSE cis-reporter, Attagene RNA transcription; actives raise or lower the signal
Procedure, shortened: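 After a 24 h incubation with test chemical, transfected HepG2 cells were harvested for RNA; reporter transcripts were measured by RT-PCR and capillary electrophoresis. Values reflect gain or loss of signal relative to DMSO.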

[19] = ATG_MRE_CIS: Attagene CIS-FACTORIAL HepG2 Assay for human Metal Responsive Element (MRE) (AID 2282954); details: HepG2 MRE cis-reporter transcription, Attagene multiplex; actives raise or lower the signal
Procedure, shortened: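 Endogenous MRE-dependent transcription read as reporter mRNA in transiently transfected human HepG2 cells at 24 h. RNA reverse-transcribed, PCR-amplified, labelled and resolved by capillary electrophoresis; gain or loss relative to DMSO.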

[20] = biological target: Hepatocyte nuclear factor 3-beta (Homo sapiens) (UniProt Q9Y261); experiment: ATG_FoxA2_CIS: Attagene CIS-FACTORIAL HepG2 Assay for human Forkhead box A2 (FOXA2) (AID 2282942); details: HepG2 cis-reporter transcription factor activity, 24 h; actives raise or lower the signal
Procedure, shortened: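 Transient MRTU transfection of HepG2 liver cells; 24 h treatment; total RNA → oligo(dT) RT → PCR → FAM primer extension → HpaI cut → CE. Bidirectional fit vs DMSO.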

Measured: AC50

Chain of Hepatocyte nuclear factor 6 (Homo sapiens) (Q9UBC0 whole entry, looked up): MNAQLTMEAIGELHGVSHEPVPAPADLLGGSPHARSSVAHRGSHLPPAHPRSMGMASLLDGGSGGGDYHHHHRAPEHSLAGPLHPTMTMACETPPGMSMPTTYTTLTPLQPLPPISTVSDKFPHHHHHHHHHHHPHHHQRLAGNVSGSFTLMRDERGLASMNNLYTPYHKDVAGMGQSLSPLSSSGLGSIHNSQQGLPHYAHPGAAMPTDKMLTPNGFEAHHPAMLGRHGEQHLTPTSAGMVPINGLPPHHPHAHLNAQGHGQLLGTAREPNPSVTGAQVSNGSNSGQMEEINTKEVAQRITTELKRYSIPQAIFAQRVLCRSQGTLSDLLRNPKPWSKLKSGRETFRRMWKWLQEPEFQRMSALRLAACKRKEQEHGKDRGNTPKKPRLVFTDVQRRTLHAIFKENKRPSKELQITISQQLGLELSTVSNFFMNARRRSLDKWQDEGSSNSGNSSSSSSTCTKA
Chain of Transcription factor E2F1 (Homo sapiens) (Q01094 whole entry, looked up): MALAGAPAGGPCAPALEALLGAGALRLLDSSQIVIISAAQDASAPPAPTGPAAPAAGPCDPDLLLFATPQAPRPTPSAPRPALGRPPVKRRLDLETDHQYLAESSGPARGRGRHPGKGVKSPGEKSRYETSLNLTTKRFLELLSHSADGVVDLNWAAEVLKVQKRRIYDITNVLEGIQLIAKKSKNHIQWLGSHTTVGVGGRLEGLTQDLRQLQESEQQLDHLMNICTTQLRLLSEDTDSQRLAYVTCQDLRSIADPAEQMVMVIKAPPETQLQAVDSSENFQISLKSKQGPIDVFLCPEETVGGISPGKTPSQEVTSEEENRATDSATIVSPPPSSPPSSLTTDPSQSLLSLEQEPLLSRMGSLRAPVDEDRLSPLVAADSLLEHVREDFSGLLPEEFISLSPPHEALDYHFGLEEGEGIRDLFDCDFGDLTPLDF
Chain of Bile acid receptor (Homo sapiens) (Q96RI1 whole entry, looked up): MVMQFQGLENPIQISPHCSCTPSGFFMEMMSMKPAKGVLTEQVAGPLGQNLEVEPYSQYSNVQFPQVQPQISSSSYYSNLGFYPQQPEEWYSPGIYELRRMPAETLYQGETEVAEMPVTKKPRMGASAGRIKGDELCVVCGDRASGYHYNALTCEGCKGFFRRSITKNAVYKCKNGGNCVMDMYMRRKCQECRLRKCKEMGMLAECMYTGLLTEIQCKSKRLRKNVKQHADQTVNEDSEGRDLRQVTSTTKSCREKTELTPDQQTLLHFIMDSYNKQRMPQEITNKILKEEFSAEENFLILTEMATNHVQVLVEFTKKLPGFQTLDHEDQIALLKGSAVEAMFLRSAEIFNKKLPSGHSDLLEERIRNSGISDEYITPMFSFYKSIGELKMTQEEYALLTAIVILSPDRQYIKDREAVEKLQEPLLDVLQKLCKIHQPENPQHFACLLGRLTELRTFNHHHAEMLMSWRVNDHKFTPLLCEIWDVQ
Chain of Hypoxia-inducible factor 1-alpha (Homo sapiens) (Q16665 whole entry, looked up, the tested form may be a part): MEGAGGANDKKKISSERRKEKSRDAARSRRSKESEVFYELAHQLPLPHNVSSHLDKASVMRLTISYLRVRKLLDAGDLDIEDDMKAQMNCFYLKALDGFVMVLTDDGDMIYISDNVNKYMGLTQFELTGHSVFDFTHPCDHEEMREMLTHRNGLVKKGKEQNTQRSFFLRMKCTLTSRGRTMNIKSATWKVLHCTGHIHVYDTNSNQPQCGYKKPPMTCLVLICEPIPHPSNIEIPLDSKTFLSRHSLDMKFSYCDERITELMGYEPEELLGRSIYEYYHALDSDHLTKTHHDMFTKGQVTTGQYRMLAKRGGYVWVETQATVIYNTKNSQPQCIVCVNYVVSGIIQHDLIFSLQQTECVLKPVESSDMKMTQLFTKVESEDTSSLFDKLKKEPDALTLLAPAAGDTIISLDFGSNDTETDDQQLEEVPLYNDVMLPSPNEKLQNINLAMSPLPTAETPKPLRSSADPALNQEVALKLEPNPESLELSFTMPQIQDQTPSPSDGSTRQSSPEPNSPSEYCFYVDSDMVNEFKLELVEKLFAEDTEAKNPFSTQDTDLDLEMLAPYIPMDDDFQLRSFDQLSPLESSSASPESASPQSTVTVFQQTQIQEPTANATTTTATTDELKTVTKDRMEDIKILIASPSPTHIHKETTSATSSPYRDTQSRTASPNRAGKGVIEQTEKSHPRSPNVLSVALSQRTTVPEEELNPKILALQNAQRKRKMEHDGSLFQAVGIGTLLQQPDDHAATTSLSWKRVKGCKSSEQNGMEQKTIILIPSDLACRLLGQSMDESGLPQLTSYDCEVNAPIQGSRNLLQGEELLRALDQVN
Chain of Heat shock factor protein 1 (Homo sapiens) (Q00613 whole entry, looked up): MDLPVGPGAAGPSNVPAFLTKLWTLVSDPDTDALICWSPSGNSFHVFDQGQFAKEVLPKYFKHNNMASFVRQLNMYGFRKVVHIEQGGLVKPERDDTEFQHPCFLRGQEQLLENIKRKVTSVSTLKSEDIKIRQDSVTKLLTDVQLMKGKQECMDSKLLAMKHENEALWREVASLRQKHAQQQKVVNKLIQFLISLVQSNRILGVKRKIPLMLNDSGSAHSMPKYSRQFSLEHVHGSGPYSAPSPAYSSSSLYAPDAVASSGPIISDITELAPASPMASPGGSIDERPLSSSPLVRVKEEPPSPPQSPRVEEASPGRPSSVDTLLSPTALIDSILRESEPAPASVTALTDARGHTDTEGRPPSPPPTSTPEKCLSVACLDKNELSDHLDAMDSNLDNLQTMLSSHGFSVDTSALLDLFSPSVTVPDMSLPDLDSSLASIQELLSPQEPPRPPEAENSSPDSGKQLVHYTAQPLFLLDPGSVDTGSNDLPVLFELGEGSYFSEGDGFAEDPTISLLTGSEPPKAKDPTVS
Chain of Hepatocyte nuclear factor 3-beta (Homo sapiens) (Q9Y261 whole entry, looked up): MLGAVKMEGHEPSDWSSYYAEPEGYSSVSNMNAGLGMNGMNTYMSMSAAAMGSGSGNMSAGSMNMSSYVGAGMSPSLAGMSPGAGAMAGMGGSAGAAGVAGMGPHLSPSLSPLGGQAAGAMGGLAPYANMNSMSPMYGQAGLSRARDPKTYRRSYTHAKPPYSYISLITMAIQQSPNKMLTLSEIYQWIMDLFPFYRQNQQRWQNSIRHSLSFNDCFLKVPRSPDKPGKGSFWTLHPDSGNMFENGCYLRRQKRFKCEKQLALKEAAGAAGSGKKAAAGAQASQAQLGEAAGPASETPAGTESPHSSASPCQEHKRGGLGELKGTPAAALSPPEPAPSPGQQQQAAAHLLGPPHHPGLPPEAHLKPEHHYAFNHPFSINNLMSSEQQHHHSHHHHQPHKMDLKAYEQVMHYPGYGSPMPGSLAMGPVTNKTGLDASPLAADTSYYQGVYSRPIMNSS

O=C(O)CCC(F)(F)C(F)(F)C(F)(F)F
not listed: [20]
inactive: all other assays above

OC(O)C(F)(F)C(F)(F)F
active: [13] 108 µM
not listed: [15] | [20]
inactive: all other assays above

Brc1nc2ccccc2s1
active: [2] 100 µM | [16] 125 µM | [18] 89.7 µM
not listed: [20]
inactive: all other assays above

CO[Si](C)(CCC(F)(F)C(F)(F)C(F)(F)C(F)(F)C(F)(F)C(F)(F)F)OC
not listed: [20]
inactive: all other assays above

COC(F)(C(F)F)C(F)(F)F (stereo not given)
not listed: [15] | [16] | [17]
inactive: all other assays above

Cc1cc(=O)[nH]c(C(C)C)n1
not listed: [15] | [20]
inactive: all other assays above

NC(O)(C(F)(F)F)C(F)(F)F
not listed: [16] | [20]
inactive: all other assays above

COc1ccccc1C=O
active: [16] 27.7 µM
not listed: [15] | [20]
inactive: all other assays above

O=C(c1ccccc1)c1ccc(O)cc1O
active: [6] 1.72 µM
not listed: [17] | [20]
inactive: all other assays above

CCCCCCCCCCCC(=O)Cl
not listed: [7] | [15] | [20]
inactive: all other assays above

CCOCOCC
not listed: [7] | [15] | [17]
inactive: all other assays above

CCCC(=O)OCC(COC(=O)CCC)OC(=O)CCC
active: [13] 53 µM
not listed: [7] | [17] | [20]
inactive: all other assays above

CCN(CC)c1ccc(C=O)cc1
active: [5] 25.8 µM
not listed: [7] | [20]
inactive: all other assays above

OCCCC(F)(F)C(F)(F)C(F)(F)C(F)(F)C(F)(F)C(F)(F)C(F)(F)C(F)(F)F
active: [13] 50 µM
not listed: [7]
inactive: all other assays above

FC(F)(F)C(F)(F)C(F)(F)CC1CO1 (stereo not given)
not listed: [7] | [15]
inactive: all other assays above
